KLK7 zymogen act: proKLK7 zymogen activators, primary screen, biochemical, fluorescence intensity | activation, % at 7 µM | 370,000 compounds, 0.9% hits | purified proKLK7, EDANS-DABCYL substrate fluorescence; 100% is mature enzyme control, 0% vehicle | Kallikrein-7 (Homo sapiens), P49862;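 active = activation above the mean of all tested compounds plus 3 SD, computed per campaign excluding outliers beyond control limits, cut at about 13% in these data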
ADAM10 inh: human ADAM10 inhibitors, primary screen, biochemical, QFRET, HTS; AID 720582, 2013; inhibition, % at 7 µM; recombinant ADAM10, EDANS/DABCYL FRET peptide cleavage, 3 h; 370,000 compounds, 0.62% hits;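 active = inhibition above a per-campaign cutoff equal to the mean of compounds falling between control-based bounds plus 3 SD, cut at about 20% in these data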;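 note: 0% = DMSO wells while the 100% control is not disclosed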
Target sequence (O14672 214-748 limits assumed): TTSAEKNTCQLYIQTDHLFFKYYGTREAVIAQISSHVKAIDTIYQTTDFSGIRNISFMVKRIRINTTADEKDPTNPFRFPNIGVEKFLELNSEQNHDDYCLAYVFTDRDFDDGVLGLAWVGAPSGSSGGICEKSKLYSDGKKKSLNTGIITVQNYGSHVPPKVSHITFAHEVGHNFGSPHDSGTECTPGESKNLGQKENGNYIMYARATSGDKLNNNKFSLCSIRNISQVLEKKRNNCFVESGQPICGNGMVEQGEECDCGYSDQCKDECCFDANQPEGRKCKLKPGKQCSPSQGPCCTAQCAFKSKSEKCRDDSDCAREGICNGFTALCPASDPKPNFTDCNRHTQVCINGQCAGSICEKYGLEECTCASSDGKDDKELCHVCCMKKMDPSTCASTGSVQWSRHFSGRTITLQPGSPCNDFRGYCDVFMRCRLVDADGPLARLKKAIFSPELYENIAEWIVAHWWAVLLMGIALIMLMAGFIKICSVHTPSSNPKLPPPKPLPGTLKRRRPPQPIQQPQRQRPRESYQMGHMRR
FGF22 binding: binders of human FGF22 protein, primary screen, FGF22 synaptogenesis inhibitor project, biophysical, thermal shift, single point; recombinant FGF22 thermal shift, SYPRO orange fluorescence; percent of sucrose octasulfate shift, DMSO zero; AID 651658, 2012; activity (Tm shift, normalised), % at 9.99 µM; 340,000 compounds, 1.5% hits; Fibroblast growth factor 22 (Homo sapiens), Q9HCT0;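 active = mean Tm shift, scaled 0 neutral to 100 positive control, at about 1.3% or above, every replicate too, limit read from the data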
Target sequence (Q9HCT0 whole entry, looked up): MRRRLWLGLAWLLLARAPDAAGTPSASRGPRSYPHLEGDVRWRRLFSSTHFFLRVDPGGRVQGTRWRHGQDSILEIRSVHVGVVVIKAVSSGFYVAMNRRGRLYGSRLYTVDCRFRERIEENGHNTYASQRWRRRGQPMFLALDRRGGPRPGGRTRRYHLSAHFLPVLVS
ADAM17 inh: ADAM17 inhibitors, primary screen, biochemical, QFRET. Disintegrin and metalloproteinase domain-containing protein 17 (Homo sapiens), P78536. recombinant ADAM17, EDANS/DABCYL FRET peptide cleavage. inhibition, % at 6.95 µM. 370,000 compounds, 0.83% hits;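 active = inhibition above the mean of compounds lying between control limits plus 3 SD, set per campaign, cut at about 8.5% in these data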;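 note: 0% = DMSO-only wells as the low control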
Ecoli rRNA inh: reduced GFP signal of wild-type E. coli, primary screen, bacterial rRNA inhibitor project, GFP/RFP fluorescence, OD600, single point. E. coli WT GFP vs humanized-ribosome RFP mutants, 24 h; active compounds read low; DMSO median 0, no signal -100. GFP signal change (wild-type ribosome), % (test concentration not listed). 350,000 compounds, 1.6% hits;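 active = significant combined selectivity score with lowered wild-type GFP, culture density cut under 30%, mutant RFP and density less affected; inactive = any of these conditions unmet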
ADAM10 ctr: ADAM10 inhibitors, counter-screen for ADAM17 exosite inhibitor project, biochemical, FRET, human ADAM10; shares compounds with ADAM17 inh; recombinant ADAM10, EDANS/DABCYL FRET peptide cleavage, 3 h; inhibition, % at 6.95 µM; 2,900 compounds, 47% hits;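 active = mean inhibition over the triplicate runs exceeds the activity threshold set in the earlier primary screen, cut at about 20% in these data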;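 note: 0% = DMSO wells and 100% = marimastat wells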
ADAM17 confirm: ADAM17 inhibitors, hit retest, confirmation, biochemical, QFRET peptide cleavage; shares compounds with ADAM17 inh; 2,900 compounds, 65% hits; AID 743257, 2014; inhibition, % at 6.95 µM; recombinant ADAM17, EDANS/DABCYL QFRET peptide cleavage;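 active = mean inhibition across replicates above the hit cutoff set in the primary screen, cut at about 8.5% in these data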;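 note: 0% = DMSO wells and 100% = marimastat wells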
Numbers without * were called inactive; nt = not tested or not shown. Only some compounds are listed: those with a hit (about 3.8% of all), similar ones and a draw of the others.

SMILES	KLK7 zymogen act	ADAM10 inh	FGF22 binding	ADAM17 inh	Ecoli rRNA inh	ADAM10 ctr	ADAM17 confirm
COc1cccc(C2C(C#N)=C(N)Oc3c2oc(CO)cc3=O)c1 (centres undefined)	0.7	-2.1	nt	14.2*	nt	5.9	11.1*
Cc1cc(SCCOc2ccccc2)nc(N)n1	0.0	4.4	nt	11.1*	nt	0.7	2.8
Cn1c(Cn2c3ccccc3c3ccccc32)n[nH]c1=S	-0.1	16.8	-0.2	10.4*	nt	11.6	7.2
Cc1c(O)c(CN(C)C)cc2c1oc(=O)c1ccccc12	-0.1	-9.7	-0.1	-5.7	-13.8	nt	nt
COc1ccc2c3c([nH]c2c1)[C@@H](CO)N(C(=O)Nc1ccc(F)cc1)CC31CCN(S(C)(=O)=O)CC1	nt	nt	0.0	nt	-2.0	nt	nt
COc1cccc(NC(=O)COc2cccc3c2CCNC3=O)c1	0.3	0.8	-0.3	-1.7	9.7	nt	nt
CN(C)S(=O)(=O)c1ccc(S(=O)(=O)Nc2ccc3c(c2)oc2ccccc23)cc1	-0.2	19.3	nt	9.2*	nt	34.4*	17.0*
CCCC#Cc1cnc2c(c1)C(=O)N([C@@H](C)CO)C[C@H](C)[C@H](CN(C)C(=O)c1ccc(F)cc1)O2	nt	nt	0.0	nt	1.5	nt	nt
CC(C)(C)n1nnnc1C(c1cccnc1)N1CCN(c2cccc(C(F)(F)F)c2)CC1 (centres undefined)	-0.3	0.1	nt	1.2	nt	nt	nt
O=C(COc1ccccc1Cl)Nc1cnn(Cc2ccccc2)c1	-0.1	14.7	nt	9.4*	nt	9.6	5.9
Cc1cccc(NS(=O)(=O)c2ccc3c(c2)Cc2cc(S(=O)(=O)Nc4cccc(C)c4C)ccc2-3)c1C	-0.4	18.4	0.4	10.6*	9.2	13.1	10.3*
CCOC(=O)c1cc2c(c(-c3cccc(C#Cc4ccc(OC)c(OC)c4)c3)n1)[C@@H](CCO)N(S(=O)C(C)(C)C)C2 (some centres undefined)	0.7	16.5	-0.1	8.8*	-8.7	11.8	10.3*
COc1ccc2ccccc2c1/C=N/NC(=O)c1nnn(-c2nonc2N)c1CN(C)C	0.7	-1.9	0.1	3.5	-1.7	nt	nt
CS(=O)c1ccccc1-c1nc(-c2ccc([N+](=O)[O-])cc2)no1 (centres undefined)	-0.4	8.2	-0.3	10.8*	2.5	22.3*	7.6
CC(C)NC(=O)N(C)C[C@@H]1OCCCC[C@@H](C)Oc2ccc(NS(=O)(=O)c3ccc(F)cc3)cc2C(=O)N([C@@H](C)CO)C[C@@H]1C	nt	nt	0.1	nt	3.5	nt	nt
O=C(CCCc1ccccc1)NC1CCSC1=O (centres undefined)	-0.2	7.2	nt	1.3	4.5	nt	nt
Cc1ccsc1CNS(=O)(=O)c1ccc(F)cc1	-0.1	5.8	-0.3	0.2	4.7	nt	nt
COc1ccc(OC)c(NC(=O)c2cc(-c3ccc(F)cc3OC(C)C)n[nH]2)c1	-0.2	16.7	0.0	8.8*	-7.9	10.5	9.3*
O=C(NN1CCOCC1)c1c(-c2ccccc2)sc2ccccc12	0.3	8.6	-0.1	-0.2	5.3	nt	nt
CC(C)NC(=O)N(C)C[C@H]1Oc2ccc(NS(=O)(=O)c3cccs3)cc2C(=O)N([C@@H](C)CO)C[C@@H]1C	nt	nt	nt	nt	6.4	nt	nt
CC(=O)Nc1ccc(S(=O)(=O)N(C)c2ccc(OCCOc3cccc(C)c3)cc2)cc1	0.3	-2.5	0.0	8.7*	-3.1	26.1*	13.7*
CC(=O)Nc1ccc2c(c1)CC(=O)N(C)C[C@@H](C)[C@@H](CN(C)C(C)=O)O2	nt	nt	nt	nt	1.4	nt	nt
O=C(Nc1ccc([N+](=O)[O-])cc1)Nn1cnnc1	0.0	6.3	-0.1	10.2*	7.1	5.5	7.8
COc1cc(C(c2c(C)[nH][nH]c2=O)c2c(C)[nH][nH]c2=O)ccc1OCc1ccc([N+](=O)[O-])cc1	-0.8	15.7	nt	10.0*	nt	15.8	13.2*
CCN1CCN(C(=O)CS(=O)(=O)Cc2nc(-c3ccccc3C)oc2C)CC1	-0.4	-9.7	0.0	-0.8	2.2	nt	nt
SMILES	KLK7 zymogen act	ADAM10 inh	FGF22 binding	ADAM17 inh	Ecoli rRNA inh	ADAM10 ctr	ADAM17 confirm
CSCC[C@H](NC(=O)Cc1c(C)c2c(cc(C)c3c(C)c(C)oc32)oc1=O)C(=O)O	-6.8	-157.0	-0.3	-68.6	-17.6	nt	nt
CC(C)(C)C1CCC(=O)C(C2(O)C(=O)Nc3ccccc32)C1 (centres undefined)	-0.6	2.6	nt	12.0*	3.1	-3.3	1.5
O=C(COC(=O)C1CCN(S(=O)(=O)c2ccc3c(c2)OCCO3)CC1)Nc1ccc(C(F)(F)F)cc1	0.2	13.0	nt	8.7*	nt	12.9	10.7*
Cc1cccc2c(C(=O)O)c3c(nc12)CCCCC3	-0.1	-2.2	nt	-1.7	nt	nt	nt
Cc1nnc(SCc2ccccc2)[nH]c1=O	-0.3	-3.0	0.2	-2.3	-0.7	nt	nt
CCOC(=O)c1ccc(-n2c(O)c(/C=N/NC(=O)C3COc4ccccc4O3)c3ccccc3c2=O)cc1 (centres undefined)	-3.9	5.1	0.1	10.0*	-0.7	-30.7	5.1
CCOc1ccc2nc(SCC3CC3(Cl)Cl)[nH]c2c1 (centres undefined)	-0.1	6.8	0.1	4.7	-44.9	nt	nt
C/C(=N\NC(=O)CNC(=O)C(c1ccccc1)c1ccccc1)c1ccc(C(C)(C)C)cc1	0.1	12.9	nt	10.4*	nt	4.5	1.9
O=C(COc1cccc2ccccc12)Nc1cc(Cl)ccc1C(=O)O	0.3	4.2	0.0	13.0*	-26.0	7.0	5.9
CCOc1ccc(-c2ccc3nnc(SCC(=O)NCC4CCCO4)n3n2)cc1 (centres undefined)	2.7	-65.4	-0.1	-20.2	2.2	nt	nt
Cc1ccc(S(=O)(=O)N2CCCc3cc(NC(=O)c4c(F)cccc4F)ccc32)cc1	1.0	16.7	0.0	12.5*	2.2	27.4*	13.8*
O=C([C@@H]1[C@@H](CO)[C@@H]2Cn3c(ccc(-c4ccccc4F)c3=O)[C@H]1N2C(=O)C1CC1)N1CCOCC1	nt	nt	0.1	nt	3.3	nt	nt
O=C(OCCC1Oc2cccnc2NC1=O)c1ccc([N+](=O)[O-])cc1 (centres undefined)	-0.4	12.7	-0.2	9.1*	3.9	2.0	5.8
Cc1ccccc1Nc1ccc2nonc2c1[N+](=O)[O-]	-0.1	-8.2	0.2	-2.3	8.4	nt	nt
CCCC#Cc1ccc2c(c1)O[C@H](CN(C)C(=O)Nc1ccccc1F)[C@@H](C)CN([C@H](C)CO)S2(=O)=O	nt	nt	-0.2	nt	-5.0	nt	nt
